IDE exosite FP: exo-site inhibitors of human insulin-degrading enzyme | P14735 | purified IDE, FL-6b probe fluorescence polarization; stronger effect = lower value | z-score at 20 µM | 17,000 compounds, 6.3% hits;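 active = z-score of -3 or lower, meaning strong loss of probe binding signal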;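 also: His-tagged human IDE residues 42-1019 made in E. coli with 30 nM FL-6b probe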
Target sequence (P14735 42-1019 limits assumed): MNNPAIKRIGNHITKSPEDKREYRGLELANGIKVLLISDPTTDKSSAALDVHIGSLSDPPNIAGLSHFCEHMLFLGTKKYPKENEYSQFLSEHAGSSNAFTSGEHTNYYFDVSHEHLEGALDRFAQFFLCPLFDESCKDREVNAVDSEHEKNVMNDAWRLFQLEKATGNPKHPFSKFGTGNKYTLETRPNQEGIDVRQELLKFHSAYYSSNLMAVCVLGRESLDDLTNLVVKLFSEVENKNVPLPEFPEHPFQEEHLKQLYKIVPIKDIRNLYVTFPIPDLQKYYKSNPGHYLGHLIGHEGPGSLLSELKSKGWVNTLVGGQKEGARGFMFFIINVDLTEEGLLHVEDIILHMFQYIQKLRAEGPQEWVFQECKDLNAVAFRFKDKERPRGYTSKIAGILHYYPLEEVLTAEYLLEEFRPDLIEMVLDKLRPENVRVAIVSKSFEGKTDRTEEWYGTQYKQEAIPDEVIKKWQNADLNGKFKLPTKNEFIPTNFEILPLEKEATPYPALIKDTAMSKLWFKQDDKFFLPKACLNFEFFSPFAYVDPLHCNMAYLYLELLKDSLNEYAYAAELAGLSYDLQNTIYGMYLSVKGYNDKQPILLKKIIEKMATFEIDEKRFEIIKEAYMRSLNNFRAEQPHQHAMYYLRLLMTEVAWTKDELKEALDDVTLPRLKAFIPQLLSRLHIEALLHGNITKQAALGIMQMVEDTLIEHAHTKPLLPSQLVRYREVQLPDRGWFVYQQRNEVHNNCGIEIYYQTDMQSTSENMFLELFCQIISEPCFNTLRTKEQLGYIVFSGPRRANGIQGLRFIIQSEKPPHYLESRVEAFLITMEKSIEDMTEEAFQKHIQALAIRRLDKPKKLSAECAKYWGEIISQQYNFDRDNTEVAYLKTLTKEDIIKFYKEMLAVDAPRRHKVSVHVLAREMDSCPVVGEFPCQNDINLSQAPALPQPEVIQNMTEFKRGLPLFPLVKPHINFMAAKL
Numbers without * were called inactive; ! = not active in a repeat. This is one part of a sample in which hits are shown more often than they occur.

SMILES	IDE exosite FP
CC(=O)NC[C@@H]1[C@@H](c2ccc(-c3cccnc3)cc2)[C@H](CO)N1C(=O)C1CC1	-2.58
N#C[C@H]1[C@H](c2ccc(-c3ccccc3F)cc2)[C@@H](CO)N1C(=O)c1ccccn1	0.884
O=C(NC1CCCC1)N1CCCCN2[C@H](CO)[C@H](c3ccc(-c4ccncc4)cc3)[C@H]2C1	4.53
O=C(Cc1ccccc1)N1CC(=O)N2[C@H](CO)[C@H](c3ccc(-c4cccc(F)c4)cc3)[C@@H]2C1	0.836
COc1ccccc1NC(=O)N1CC(=O)N2[C@H](CO)[C@@H](c3ccc(-c4cccc(C)c4)cc3)[C@H]2C1	-0.507
CS(=O)(=O)N1[C@@H](C#N)[C@@H](c2ccccc2)[C@@H]1CO	3.64
OC[C@@H]1[C@H](c2ccc(-c3ccc(F)cc3)cc2)[C@H]2CN(Cc3cccnc3)CCCCN12	1.16
O=C(NC1CCCCC1)N1CC(=O)N2[C@H](CO)[C@H](c3ccc(-c4cccc(F)c4)cc3)[C@H]2C1	-12.7*
COc1cccc(-c2ccc([C@H]3[C@H]4CN(C(=O)C5CCCCC5)CC(=O)N4[C@H]3CO)cc2)c1	-3.39*
COc1ccc2c3c(n(C)c2c1)[C@H](CO)NCC31CCN(C(=O)Nc2ccc(F)cc2F)CC1	0.608
C/C=C/c1ccc([C@H]2[C@@H](CO)N[C@@H]2CNC(=O)CC2CC2)cc1	1.89
O=C(CN1CCOCC1)N1CCCCN2[C@H](CO)[C@@H](c3ccc(-c4ccccc4F)cc3)[C@@H]2C1	-3.64*
O=C(Cc1cccnc1)N1CC(=O)N2[C@H](CO)[C@H](c3ccc(C#CC4CCCCC4)cc3)[C@@H]2C1	-2.28
CC(C)NC(=O)N1CCCCN2[C@H](CO)[C@@H](c3ccc(C#C[C@@H](C)O)cc3)[C@@H]2C1	3.62
C[C@H](CO)N1C[C@H](C)[C@@H](CN(C)C(=O)CCCN(C)C)OCCCC[C@H](C)Oc2ccc(NC(=O)Nc3ccc4c(c3)OCO4)cc2C1=O	1.14
COc1cccc(NC(=O)Nc2ccc3c(c2)C(=O)N(C)C[C@@H](OC)[C@@H](C)CN[C@@H](C)CO3)c1	-0.138
COc1ccc2c3c(n(C)c2c1)[C@H](CO)N(Cc1nccs1)CC31CCN(C(=O)CN(C)C)CC1	-1.6
O=C([C@H]1[C@H](CO)[C@H]2Cn3c(ccc(C4=CCCC4)c3=O)[C@@H]1N2C(=O)c1cccnc1)N1CCOCC1	0.561
Cc1noc(C)c1NC(=O)N(C)C[C@H]1OCc2ccccc2-c2c(n(C)c3ccccc23)C(=O)N([C@H](C)CO)C[C@H]1C	-0.0373
COc1ccc2c3c(n(C)c2c1)[C@@H](CO)N(CC1CC1)CC31CN(Cc2ccc(F)cc2)C1	0.408
COc1ccc(NC(=O)N2CCCCN3[C@H](CO)[C@H](c4ccc(-c5ccccc5C)cc4)[C@H]3C2)cc1	-4.26*
O=C(Nc1ccccc1F)N1CC(=O)N2[C@@H](CO)[C@@H](c3ccc(C#Cc4ccccc4)cc3)[C@@H]2C1	-5.84*
COCC(=O)N1CCCCN2[C@H](C1)[C@@H](c1ccc(-c3cccc(C)c3)cc1)[C@@H]2CO	-4.95*
C/C=C/c1ccc([C@@H]2[C@@H](CO)N3C(=O)CN(C(=O)Cc4cccnc4)C[C@H]23)cc1	1.12
CN1CCN(C(=O)C[C@@H]2CC[C@H]3[C@@H](COC[C@@H](O)CN3C(=O)Nc3ccc4c(c3)OCO4)O2)CC1	-0.219
SMILES	IDE exosite FP
CO[C@@H](CN(C)C(=O)Nc1ccc(Cl)cc1)[C@@H](C)CN(Cc1ccccc1Cl)[C@@H](C)CO	0.876
COCC(=O)N1CC(=O)N2[C@H](C1)[C@H](c1ccc(C#CCc3ccccc3)cc1)[C@@H]2CO	1.21
CC(C)NC(=O)N1CCCCN2[C@H](CO)[C@@H](c3ccc(C#CC4CC4)cc3)[C@H]2C1	-0.901
O=C(c1ccc(F)cc1)N1C[C@@H]2N[C@H](C1)C2c1ccc(/C=C/c2ccccc2)cc1 (some centres not stated)	-4.58*!
CC(=O)N1CCCCN2[C@H](CO)[C@@H](c3ccc(-c4cccc(C)c4)cc3)[C@@H]2C1	-3.48*
O=C(Nc1cccc(Cl)c1)N1C[C@H]2[C@@H](c3ccccc31)[C@@H](CO)N2Cc1cccnc1	3.34
CN(C)C(=O)c1ccc(-c2ccc([C@H]3[C@@H](C#N)N(C(=O)C4CCC4)[C@@H]3CO)cc2)cc1	2.56
CO[C@H]1CN(C)C(=O)c2cc(NC(=O)c3cnccn3)ccc2OC[C@@H](C)NC[C@@H]1C	2
O=C1CN(S(=O)(=O)c2ccccc2)C[C@H]2[C@@H](c3ccc(Br)cc3)[C@H](CO)N12	0.389
CN(C)C(=O)c1cccc(-c2ccccc2[C@@H]2[C@@H](C#N)N(C(=O)C3CCCCC3)[C@H]2CO)c1	-0.25
O=C(C1CC1)N1CC(=O)N2[C@@H](CO)[C@H](c3ccc(C#CCc4ccccc4)cc3)[C@@H]2C1	-0.585
CC(C)C#Cc1ccc([C@@H]2[C@H](CO)N3CCCCN(C(=O)Nc4ccccc4)C[C@@H]23)cc1	3.17
CN1C[C@H]2[C@@H](c3ccccc31)[C@@H](CO)N2C(=O)c1cccnc1	2.27
O=C(NC1CCCCC1)N1CC(=O)N2[C@H](C1)[C@@H](c1ccc(-c3cccc(F)c3)cc1)[C@@H]2CO	-7.9*
CCCNC(=O)Nc1ccc2c(c1)C(=O)N(C)C[C@H](OC)[C@H](C)CN(C)[C@H](C)CO2	-0.827
N#C[C@@H]1[C@@H](c2ccccc2-c2ccccc2F)[C@@H](CO)N1C(=O)c1ccccn1	1.97
COCC(=O)Nc1ccc2c(c1)[C@H]1C[C@H](CC(=O)N3CCOCC3)O[C@H](CO)[C@H]1O2	-0.603
C[C@H]1CCCCO[C@@H](CN(C)CC2CCCCC2)[C@@H](C)CN([C@@H](C)CO)C(=O)c2cc(NS(C)(=O)=O)ccc2O1	0.168
CS(=O)(=O)N1[C@@H](CO)[C@@H](c2ccccc2)C12CN(C(=O)c1ccccc1F)C2	-0.417
O=C(C[C@@H]1CC[C@@H](NS(=O)(=O)c2ccccc2F)[C@@H](CO)O1)NCCCN1CCOCC1	0.203
CCC(=O)N1CCCCN2[C@H](C1)[C@H](c1ccc(-c3ccc(F)cc3)cc1)[C@@H]2CO	1.53
CCC(=O)N1CCCCN2[C@H](CO)[C@H](c3ccc(C#Cc4ccccc4F)cc3)[C@@H]2C1	-5.86*
O=C(Cc1ccccc1)N1CC(=O)N2[C@H](CO)[C@@H](c3ccc(-c4cccc(F)c4)cc3)[C@@H]2C1	-1.95
Cc1ccc(-c2ccc([C@H]3[C@@H](CO)N4CCCCN(C(=O)c5ccncc5)C[C@@H]34)cc2)cc1	0.15
O=C(c1ccncc1)N1CC(=O)N2[C@H](CO)[C@@H](c3ccc(/C=C/c4ccccc4)cc3)[C@H]2C1	-1.23
SMILES	IDE exosite FP
O=C(Nc1ccc(F)cc1)N1CC(=O)N2[C@@H](CO)[C@@H](c3ccc(-c4ccccc4)cc3)[C@@H]2C1	-0.633
COc1cccc(C(=O)Nc2ccc3c(c2)C(=O)N(C)[C@H]2CC[C@@H](CC(=O)N[C@@H](C)c4ccccc4)O[C@@H]2CO3)c1	-6.99*
Cc1cccc(-c2ccc([C@H]3[C@H](CO)N4CCCCN(S(=O)(=O)c5ccccc5C)C[C@@H]34)cc2)c1	1.3
O=C(C1CCOCC1)N1CC(=O)N2[C@H](CO)[C@@H](c3ccc(Br)cc3)[C@@H]2C1	-2.59
OC[C@@H]1[C@@H](c2ccc(Br)cc2)[C@H]2CN(Cc3cncnc3)CCCCN12	0.52
CC(C)NC(=O)N1CCCCN2[C@@H](CO)[C@@H](c3ccc(C#Cc4ccccc4F)cc3)[C@@H]2C1	-3.05*
O=C(CC(F)(F)F)N1C[C@H]2[C@@H](c3ccccc31)[C@@H](CO)N2C(=O)c1ccncc1	3.03
